Each structure is given as a SMILES string. About 750 (0.21%) of roughly 360,000 compounds were called active. A call without a number means that no potency is given here. Not shown: some 2% with an inconclusive outcome. This is one part of a sample in which actives are shown more often than they occur. Calls follow the shape of the dose curve; as a rule, active = well fitted falling curve with a large enough effect; inconclusive = small, poorly fitted or top-dose-only effect; inactive = no such curve, though single readings can be large or run the other way.
Potency is read from the fitted curve at half-maximal effect.

The assay is described as follows: qHTS Assay for Inhibitors of the HIV-1 protein Vpr. Also: nearly all actives have a fitted effect of over 50% in size. Conditions: S. pombe RE007 Vpr strain, BacTiter-Glo ATP luminescence, 24 h; series mostly up to 92.2 µM. The text has this:
Human immunodeficiency virus type 1 (HIV-1), the causative agent of AIDS, contains a protein called viral protein R (Vpr) that plays an important role in the viral life cycle and the pathogenesis of HIV-1.
These Vpr specific activities include cytoplasmic-nuclear shuttling, induction of cell cycle G2 arrest and cell killing. The cytoplasmic-nuclear shuttling is believed to participate in nuclear transport of the proviral integration complex (PIC). The cell cycle G2 arrest induced by Vpr is thought to suppress human immune functions by preventing T cell clonal expansion and to provide an optimized cellular environment for maximal levels of viral replication. In addition, Vpr induces apoptosis, which may contribute to the depletion of CD4 T cells in HIV-infected patients. Since the Vpr-specific activities have been linked to such clinical manifestation of AIDS as activation of viral replication, suppression of host immune responses and depletion of CD4+ T-lymphocytes, identification of new molecular probes that can inhibit the Vpr activities could potentially provide a new approach to reduce Vpr-mediated detrimental effects in HIV-infected patients, and thus prolong patient's lives. Currently, there are no anti-Vpr drugs.
A fission yeast (Schizosaccharomyces pombe) model system for the Vpr studies has been developed which measures HIV-1 Vpr-induced cell death. This assay will be used for to screen the NIH Molecular Libraries Small Molecule Repository (MLSMR) identify small molecule HIV-1 Vpr inhibitors.
NIH Chemical Genomics Center [NCGC]
NIH Molecular Libraries Probe Centers Network [MLPCN]
Assay Submitter (PI): Richard Zhao, University of Maryland
The fission yeast RE007 strain was used, which carries a single integrated copy of HIV-1 vpr gene in the yeast chromosome. The starting culture was frozen stock 100ul of yeast RE007 in 150ml of *PMG+AL medium, Incubation in 30 degree plus 99% humidity for 18 hours. Next day dispensed 2.5ul of PMG+AL medium in each well to 1536 well white solid plate, then 23nL compound were delivered to each well using a pin tool. Check OD for overnight culture and add cell density at 0.01 for each well, incubation in 30 degree plus 99% humidity for 24 hours. After add 5 ul of *BacTiter/Glo detect reagent to each well at room temperature for 5 minutes then to red out results with Viewlux CCD camera.
On to `O=C(NC1=CC(=O)c2ccccc2C1=O)c1ccccc1`, for which the Potency is 12.6 µM (active).

As for `CC(C)(C)S(=O)N1Cc2cc(C(=O)NCCCN3CCOCC3)nc(-c3cccc(-c4cc5ccccc5o4)c3)c2[C@H]1CCO` (stereo not given in full), the Potency entry is “inactive”. Under `CC(NC(=O)Nc1cccc([N+](=O)[O-])c1)c1ccc2c(c1)OCO2` (stereo not given) stands “inactive”; under `COc1ccc(C(=O)CN2C(=O)NC3(CCc4ccccc43)C2=O)c(OC)c1` (stereo not given), “inactive”; under `CCC(Oc1ccccc1C)C(=O)Nc1ccc(S(=O)(=O)Nc2cc(C)on2)cc1` (stereo not given), “inactive”.

`Cc1ccc(NC(=O)C2CCC(C(C)(C)C)CC2)cc1S(=O)(=O)N1CCOCC1` (stereo not given): the Potency entry is “inactive”. The entry for `CN(C)C(=O)c1cccc(-c2cnc3sc(NCc4ccc5c(c4)OCO5)nn23)c1` is “inactive”; for `COc1cc(/C=N/NC(=O)Nc2ccccc2)ccc1OCCOc1ccccc1C` it is “inactive”. Under `Fc1ccccc1N=C1Nc2cccc3cccc1c23` stands 25.1 µM (active); under `COc1ccc(C(CNC(=O)c2cc(S(=O)(=O)Nc3cccc(C)c3)ccc2C)N2CCCC2)cc1` (stereo not given), “inactive”; under `CCOC(=O)c1c(Cc2ccc(Cl)cc2)c[nH]c1C`, “inactive”. Regarding `COc1ccc(C2(C)NC(=O)N(CC(=O)c3ccc4c(c3)OCO4)C2=O)cc1` (stereo not given), the Potency entry was “inactive”. The entry for `COC1=CC(=O)OC(c2ccc(OC)cc2)C1` (stereo not given) is “inactive”. The entry for `COc1ccc(N2CCN(C3CC(=O)N(c4ccc5c(c4)OCCO5)C3=O)CC2)cc1` (stereo not given) is “inactive”; for `Cc1nnsc1C(=O)Nc1cccc(Cl)c1C` it is “inactive”. The figure for `COc1ccc(N2C(=O)CC(N3CCC(C(N)=O)CC3)C2=O)cc1` (stereo not given) is 25.1 µM (active). `NNC(=O)C1CCCn2c1nc1sc3c(c1c2=O)CCCC3` (stereo not given): the Potency result was “inactive”.

Consider `CCOC(=O)C1=C(c2ccc(OC)cc2)C(=O)c2ccccc2C1=O`, for which the Potency is 20 µM (active). The entry for `CCc1nc2c(OCCOc3ccccc3)cccn2c1N(C=O)Cc1ccc(OC)cc1` is “inactive”; for `O=C(Nc1ccccc1F)c1ccc(Cn2cc(Br)cn2)cc1` it is “inactive”. For `Cc1ccccc1OCC(=O)NCC(=O)OCC(=O)c1ccc2ccccc2c1`, the Potency result was “inactive”. The figure for `COc1ccc(C(=O)Nc2ccccc2C(=O)N/N=C/c2ccccc2OC)cc1` is 35.5 µM (active). Under `CC1(C(=O)Nc2ccc3c(c2)OCCO3)CSCC(=O)N1CCOc1ccccc1` (stereo not given) stands “inactive”. The entry for `CCC1=C(OC(=O)N(CC)CC)N2C(=O)OC(=NCCc3c[nH]c4ccccc34)[C@]2(C)[C@H]2C1=CC[C@H]1C(=O)N(CC)C(=O)[C@H]12` is “inactive”; for `Cc1cccc(C)c1NC(=O)Nc1ccccc1-n1ccnc1` it is “inactive”.

As for `O=C(O)COc1ccc(/C=N/O)cc1Br`, the Potency entry is “inactive”. The entry for `Cc1cccc(N2CCN(Cc3nc(C4CC4)no3)CC2)n1` is “inactive”. Under `O=C(COc1coc(CN2CCN(c3ccccc3F)CC2)cc1=O)N1CCc2ccccc21` stands “inactive”; under `O=C1NC(=O)N(c2ccccc2)C(=O)/C1=C/c1ccc([N+](=O)[O-])s1`, 28.2 µM (active). Under `CN(C)NC(=O)C(NC(=O)c1ccc(N)cc1)C12CC3CC(CC(C3)C1)C2` (stereo not given) stands “inactive”.
